We go through seven compounds from PubChem BioAssay (NCI).

Assay [1] is described as follows: NCI Yeast Anticancer Drug Screen. Data for the rad50 strain (AID 155).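 Further: 0% = growth of vehicle-only cultures of the same strain.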 As to conditions: S. cerevisiae rad50 strain growth inhibition, active compounds read high. In a few lines: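 Relative growth inhibition (compound vs vehicle) was measured in yeast with a defined repair-gene alteration.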
Assay [2] in a line: NCI Yeast Anticancer Drug Screen. Data for the mec2-1 strain (AID 157). As to conditions: S. cerevisiae mec2-1 strain, active compounds read high. The procedure, abridged:
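mec2-1 yeast strain, carrying an alteration in DNA damage repair or cell cycle control, was exposed to compounds; growth inhibition was measured relative to vehicle-treated controls.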

A short description of assay [3]: NCI Yeast Anticancer Drug Screen. Data for the sgs1 mgt1 strain (AID 161).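 Further: 0% = growth of cultures given vehicle only.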 The conditions noted are these: S. cerevisiae sgs1 mgt1 strain, active compounds read high. In a few lines: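 Compounds are added to genetically altered yeast, and growth is compared with cultures given vehicle alone to give percent inhibition.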
Assay [4] in a line: NCI Yeast Anticancer Drug Screen. Data for the cln2 rad14 strain (AID 165).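 Further: 0% = growth equal to vehicle treated cultures.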 As to conditions: S. cerevisiae cln2 rad14 strain, active compounds read high. In a few lines:
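Yeast carrying cln2 and rad14 alterations (cell cycle control and DNA damage repair) were exposed to compounds. Growth inhibition was measured against vehicle-treated controls.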

A short description of assay [5]: NCI Yeast Anticancer Drug Screen. Data for the bub3 strain (AID 167). The conditions noted are these: S. cerevisiae bub3 mutant strain, active compounds read high. The procedure, abridged: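 Screening used yeast with an engineered genetic alteration affecting cell cycle control. Compound-exposed cultures were compared with vehicle cultures, and reduced growth was taken as inhibition.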

The nature of assay [6]: NCI Yeast Anticancer Drug Screen. Data for the mlh1 rad18 strain (AID 175). The conditions noted are these: S. cerevisiae mlh1 rad18 strain growth inhibition, active compounds read high. In a few lines:
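Growth inhibition of the yeast strain was measured after compound exposure and expressed relative to vehicle-treated controls. The strain carries defined defects in DNA damage repair.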

Where [7] appears, read: at 5.0 µM (retest, dose inferred, filed as 0.5).
The mark [8] stands for this setting: at 50.0 µM (retest, dose inferred, filed as 5.0).

Each structure is given as a SMILES string. About 79,000 compounds went through this panel and 15% of them were active in at least one assay; those are over-represented in the sample as a whole. Unmarked numbers belong to inactive results. Activity calls are given as the source filed them. No stated cut-off is given here; in the data, active means growth inhibition above about 70%; inactive means the rest.

Regarding `Cc1cc(=O)[nH]c(NN2C(Cl)C(=O)C2c2ccc(O)cc2)n1` (stereo unspecified), the growth inhibition was -14% in assay [1] (setting [7]); 81% (active) in assay [1] (setting [8]); 82.2% (active) in assay [1] (at 50.0 µM); -9% in assay [2] (setting [7]); 82% (active) in assay [2] (setting [8]); 67.2% in assay [2] (at 50.0 µM). Moreover, the growth inhibition is -5% in assay [3] (setting [7]); 68% in assay [3] (setting [8]); 79.5% (active) in assay [3] (at 50.0 µM); 14% in assay [4] (setting [7]); 63% in assay [4] (setting [8]); 53.6% in assay [4] (at 50.0 µM). Moreover, the growth inhibition in assay [5] (setting [7]) was 7%; in assay [5] (setting [8]), 94% (active); in assay [5] (at 50.0 µM) it was 78.3% (active); in assay [6] (setting [7]) it was 7%; in assay [6] (setting [8]), 92% (active); in assay [6] (at 50.0 µM), 71.3% (active).
Take `O=C1NC(=O)C(Cc2ccccc2)(Cc2ccccc2)S1`: the growth inhibition in assay [1] (setting [7]) was 5%; in assay [1] (setting [8]), 98% (active); in assay [1] (at 50.0 µM), 99.2% (active); in assay [2] (setting [7]), 10%; in assay [2] (setting [8]) it was 99% (active); in assay [2] (at 50.0 µM), 99.4% (active). Also, the growth inhibition is -16% in assay [3] (setting [7]); 98% (active) in assay [3] (setting [8]); 99.3% (active) in assay [3] (at 50.0 µM); 21% in assay [4] (setting [7]); 99% (active) in assay [4] (setting [8]); 99.2% (active) in assay [4] (at 50.0 µM). Further, the growth inhibition was 17% in assay [5] (setting [7]); 99% (active) in assay [5] (setting [8]); 99.5% (active) in assay [5] (at 50.0 µM); 6% in assay [6] (setting [7]); 99% (active) in assay [6] (setting [8]); 99.2% (active) in assay [6] (at 50.0 µM).
On to `CCOC(=O)c1cnn(-c2ccccc2)c1N`, for which the growth inhibition in assay [1] (setting [7]) is 62%; in assay [1] (setting [8]) it was 98% (active); in assay [1] (at 50.0 µM), 88.8% (active); in assay [2] (setting [7]) it was 26%; in assay [2] (setting [8]) it was 99% (active); in assay [2] (at 50.0 µM), 92.8% (active). Moreover, the growth inhibition in assay [3] (setting [7]) was 18%; in assay [3] (setting [8]), 98% (active); in assay [3] (at 50.0 µM), 89.4% (active); in assay [4] (setting [7]), 15%; in assay [4] (setting [8]) it was 97% (active); in assay [4] (at 50.0 µM), 86.6% (active). In addition, the growth inhibition in assay [5] (setting [7]) was 63%; in assay [5] (setting [8]), 98% (active); in assay [5] (at 50.0 µM), 90.2% (active); in assay [6] (setting [7]) it was 23%; in assay [6] (setting [8]), 98% (active); in assay [6] (at 50.0 µM) it was 88.2% (active).
Take `C[n+]1c2ccccc2cc2[nH]c3ccccc3c21`: the growth inhibition in assay [1] (setting [7]) is 84% (active); in assay [1] (setting [8]) it was 93% (active); in assay [1] (at 50.0 µM), 74% (active); in assay [2] (setting [7]) it was 86% (active); in assay [2] (setting [8]), 96% (active); in assay [2] (at 50.0 µM), 78.6% (active). Besides, the growth inhibition in assay [3] (setting [7]) was 89% (active); in assay [3] (setting [8]), 98% (active); in assay [3] (at 50.0 µM) it was 79.7% (active); in assay [4] (setting [7]), 63%; in assay [4] (setting [8]) it was 75% (active); in assay [4] (at 50.0 µM), 64.8%. The growth inhibition in assay [5] (setting [7]) is 84% (active); in assay [5] (setting [8]) it was 84% (active); in assay [5] (at 50.0 µM) it was 72.7% (active); in assay [6] (setting [7]) it was 90% (active); in assay [6] (setting [8]), 97% (active); in assay [6] (at 50.0 µM), 77.3% (active).
As for `CN1C(=O)OC(C)(c2ccccc2)C1=O` (stereo unspecified), the growth inhibition in assay [1] (setting [7]) was -3%; in assay [1] (setting [8]), 4%; in assay [1] (at 50.0 µM), -14.7%; in assay [2] (setting [7]) it was -2%; in assay [2] (setting [8]), -3%; in assay [2] (at 50.0 µM) it was -1.1%. Also, the growth inhibition is -2% in assay [3] (setting [7]); 0% in assay [3] (setting [8]); -13.6% in assay [3] (at 50.0 µM); 2% in assay [4] (setting [7]); -1% in assay [4] (setting [8]); 78% (active) in assay [4] (at 50.0 µM). The growth inhibition in assay [5] (setting [7]) was 2%; in assay [5] (setting [8]), -7%; in assay [5] (at 50.0 µM) it was -11.8%; in assay [6] (setting [7]) it was 0%; in assay [6] (setting [8]), 8%; in assay [6] (at 50.0 µM), -2.55%.
Take `O=[N+]([O-])c1ccc(N/N=C/CCCCCCCCCCBr)c([N+](=O)[O-])c1`: the growth inhibition is -4% in assay [1] (setting [7]); -3% in assay [1] (setting [8]); 24.8% in assay [1] (at 50.0 µM); -2% in assay [2] (setting [7]); 1% in assay [2] (setting [8]); 10.4% in assay [2] (at 50.0 µM). For the same compound, the growth inhibition was -5% in assay [3] (setting [7]); 0% in assay [3] (setting [8]); 2.4% in assay [3] (at 50.0 µM); -4% in assay [4] (setting [7]); -6% in assay [4] (setting [8]); 9.15% in assay [4] (at 50.0 µM). The growth inhibition in assay [5] (setting [7]) was -5%; in assay [5] (setting [8]), 1%; in assay [5] (at 50.0 µM), 50.3%; in assay [6] (setting [7]), -1%; in assay [6] (setting [8]), -2%; in assay [6] (at 50.0 µM) it was 21.4%.
In the case of `CCNC(=S)NC1CCCCCCCCCCC1`, the growth inhibition in assay [1] (setting [7]) was 99% (active); in assay [1] (setting [8]), 100% (active); in assay [1] (at 50.0 µM) it was 87.8% (active); in assay [2] (setting [7]), 99% (active); in assay [2] (setting [8]) it was 99% (active); in assay [2] (at 50.0 µM), 75.3% (active). Also, the growth inhibition in assay [3] (setting [7]) was 26%; in assay [3] (setting [8]), 88% (active); in assay [3] (at 50.0 µM), 87.2% (active); in assay [4] (setting [7]) it was 51%; in assay [4] (setting [8]) it was 59%; in assay [4] (at 50.0 µM), 20.8%. Moreover, the growth inhibition in assay [5] (setting [7]) was 40%; in assay [5] (setting [8]), 81% (active); in assay [5] (at 50.0 µM) it was 82.9% (active); in assay [6] (setting [7]) it was 100% (active); in assay [6] (setting [8]), 100% (active); in assay [6] (at 50.0 µM), 69.2%.
